Compounds with a hit are over-represented: about 1.8% of the library has one in this group of screens.
NPR2 activator = human GC-B receptor activators, primary screen, HEK293 GC-B cells, cGMP TR-FRET, EC30 CNP; Atrial natriuretic peptide receptor 2 (Homo sapiens), P20594; activation, % at 10 µM; 0% at EC30 CNP, 100% saturating CNP; 0.11% of 370,000 active;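 active = activation at 10 µM reaching about 35% in either raw or pattern-adjusted values, limit read from the data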
MsrA inh = bovine MsrA enzyme inhibitors, primary screen, biochemical, absorbance, HTS; 0.75% of 360,000 active; AID 651718, 2012; purified bovine MsrA, absorbance read-out; inhibition, % at 15.5 µM; Methionine sulfoxide reductase A (Bos taurus); in the data active = inhibition above about 4.5%
NPR1 activator = GC-A stimulated cGMP production enhancers – HEK293 GC-A cells, cGMP TR-FRET, EC30 ANP, primary screen. 0% at EC30 ANP, 100% saturating ANP. activation, % at 10 µM. AID 1671463, 2021. 0.14% of 370,000 active; in the data active = activation above about 40%
HTR2A ag = mouse Htr2a agonists via beta-arrestin recruitment, primary screen, cell-based, luminescence | 0.66% of 360,000 active | activation, % at 7.6 µM | CHO-K1 mHTR2A beta-arrestin complementation; percent of 30 µM serotonin response | 5-hydroxytryptamine receptor 2A (Mus musculus), P35363;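 active = activation above a run cutoff, the mean activation of all tested compounds plus 3 SD, cut at about 14% in these data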
Target sequence (P35363 whole entry, looked up): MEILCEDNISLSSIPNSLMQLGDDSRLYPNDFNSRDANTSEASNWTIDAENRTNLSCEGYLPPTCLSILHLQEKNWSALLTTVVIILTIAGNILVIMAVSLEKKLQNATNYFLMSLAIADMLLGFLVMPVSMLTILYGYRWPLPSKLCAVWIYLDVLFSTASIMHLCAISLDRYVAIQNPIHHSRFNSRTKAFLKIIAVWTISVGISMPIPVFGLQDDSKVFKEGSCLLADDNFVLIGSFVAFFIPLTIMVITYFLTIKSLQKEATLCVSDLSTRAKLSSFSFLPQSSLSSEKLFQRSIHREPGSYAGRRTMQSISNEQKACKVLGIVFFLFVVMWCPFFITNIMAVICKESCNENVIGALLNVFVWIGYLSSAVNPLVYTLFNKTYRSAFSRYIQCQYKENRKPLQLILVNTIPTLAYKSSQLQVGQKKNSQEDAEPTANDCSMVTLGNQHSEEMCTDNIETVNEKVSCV
MsrA act = bovine MsrA enzyme activators, primary screen, biochemical, absorbance, HTS. 0.3% of 360,000 active. Methionine sulfoxide reductase A (Bos taurus). purified bovine MsrA, absorbance read-out. activation, % at 10.6 µM; in the data active = activation above about 7.5%
Hits are given with their value; 0 = inactive; - = no result given.

SMILES	NPR2 activator	MsrA inh	NPR1 activator	HTR2A ag	MsrA act
C[C@@H]1OC(C2CCCCC2)N(C)[C@H]2C[C@H]3c4[nH]c5cccc(-c6ccccc6)c5c4CCN3C[C@@H]12 (stereo not given in full)	0	-	0	-	-
CN(Cc1nc(Cc2ccccc2F)no1)[C@@H]1CS(=O)(=O)C[C@H]1O	0	0	0	0	0
COc1ccc2oc(C(=O)NCC(c3ccco3)N(C)C)c(C)c2c1 (stereo not given)	0	0	0	0	0
O=C(CCN1C(=O)/C(=C\C=C\c2ccccc2)SC1=S)Nc1ccc(C(=O)O)cc1	0	0	0	0	0
CCCc1cn(-c2ccc3c(c2)[C@]2(CC(=O)N(C)C2c2ccccc2)C(=O)N3CC(C)C)nn1 (stereo not given in full)	0	-	0	-	-
Cc1ccc(C(=O)Nc2cccc(-c3cn4ccccc4n3)c2)cc1	0	0	0	0	0
CCCCNCCOCCSc1ccc(Cl)cc1	0	0	0	29.9	0
CCN(CC)C(=O)c1ccc(C(CCOC(=O)Oc2ccccc2)c2ccc(OC)cc2)cc1 (stereo not given)	0	-	0	-	-
O=C1N/C(=N\N=C\c2cccs2)SC1Cc1ccc(Cl)c(Cl)c1 (stereo not given)	0	0	0	0	0
COC(=O)[C@]12C[C@H](CC(=O)NCCC(C)C)C(=O)N(CCc3ccc(OC)c(OC)c3)C1=C[C@H](C1CCCC1)O[C@@H]2C	0	-	0	-	-
Cc1cc(C)c(S(=O)(=O)/N=C2/C=C(SCC(=O)O)C(=O)c3ccccc32)cc1C	-	-	-	0	9.4
Cc1oc(C(C)(C)C)cc1-c1cc(NC(=O)c2ccc([N+](=O)[O-])cc2)n[nH]1	56.6	0	43.5	0	0
O=C1C=CC(=O)N1c1ccc(OC(F)F)cc1	0	46.6	0	0	0
Cc1ccc(Cn2cc(C(=O)c3ccc(F)cc3)c(=O)c3cc4c(cc32)OCCO4)cc1	37.5	0	0	0	0
Cc1ccc2nc(-c3ccc(NC(=O)CSc4nnc(Cc5cccs5)n4C)cc3)sc2c1	0	-	0	-	-
O=C(O)c1cc([N+](=O)[O-])ccc1Nc1ccccc1	0	0	0	0	0
CC(=O)N1Cc2ccccc2CC1C(=O)N1CCN(c2ccccc2)CC1 (stereo not given)	78	0	0	0	0
COc1ccc(-c2nc(CS(=O)CC(=O)NCCC3=CCCCC3)c(C)o2)cc1 (stereo not given)	0	0	0	39.6	0
C#CCNC(=O)C[C@@H]1C(=O)N(CCc2ccc(Cl)cc2)/C2=C/CCCCC[C@@]21C(=O)OCC	0	-	0	-	-
CCn1c(-c2ccsc2)nc2c1c(=O)[nH]c(=O)n2Cc1ccccc1	41.8	0	0	0	0
C[C@H]1Cn2nnc(-c3ccccc3)c2Cn2c3ccccc3c(=O)n21	0	-	0	-	-
CN(C)c1ccc(-c2n(C)c3ccccc3[n+]2C)cc1	0	4.6	0	0	0
Cc1cccc(OCc2nnc(SCC(=O)OC3CCCCC3)o2)c1	0	0	60.0	0	0
CCOC(=O)[C@]12CCCC3=C1N(CCC3)C(=O)[C@@H](CC(=O)NCCc1ccccc1OC)C2	0	-	0	-	-
Cn1c(=O)c(=O)n(C)c2cc(S(=O)(=O)N3CCN(CCO)CC3)ccc21	0	-	0	-	-
SMILES	NPR2 activator	MsrA inh	NPR1 activator	HTR2A ag	MsrA act
CCOC(=O)Cc1cc(=O)n2[nH]c(C)c(-c3ccccc3)c2n1	43.2	0	0	0	0
CC1CN(c2ccc([N+](=O)[O-])c(NCCOc3ccccc3)c2)CCN1 (stereo not given)	0	0	43.5	0	0
Cc1sc(NC(=O)c2cccc(N3C(=O)CCC3=O)c2)nc1-c1ccccc1	0	0	76.5	0	0
CCN1/C(=C(\O)c2ccccc2)C(=O)c2ccccc2S1(=O)=O	0	4.8	0	0	0
O=[N+]([O-])c1nn(-c2cccc(Cl)c2)n(O)c1=NCc1cccnc1	0	0	0	0	0
CCCC1=C(C(=O)OCC)C(/C=C/c2ccccc2)n2ncnc2N1 (stereo not given)	0	-	45	0	0
CCOC(=O)C1CCN(C(=O)C(C)(C)NC(=O)Nc2ccc(OC)c(Cl)c2)CC1	0	-	0	-	-
N#CC1=C(N)Oc2cc(N)ccc2C1c1cccc(F)c1 (stereo not given)	0	0	43	0	0
COc1ccccc1C(=O)Nc1nc2cc3c(cc2s1)OCCO3	-	-	-	23	0
CC(=O)c1ccc(-c2ccc(C(=O)N3CCC(C(N)=O)CC3)o2)cc1	0	7.6	0	0	0
O=C1C(=O)c2c(C(=O)c3ccccc3)coc2-c2ccccc21	0	0	0	0	0
O=C(NCCc1ccccc1)OCc1cn(-c2ccc(F)cc2)nn1	0	-	0	-	-
Cc1ccc(C(=O)CCS(=O)(=O)c2ccc(F)cc2)cc1	0	0	52	0	0
Cc1ccc(C(=O)NC(=S)Nc2ccc(N3CCOCC3)cc2)c(C)c1	0	0	0	0	0
Cc1n[nH]c(C)c1S(=O)(=O)NC(C)Cc1ccccn1 (stereo not given)	0	-	0	-	-
CCOC(=O)C1=C(COC(=O)c2ccc([N+](=O)[O-])s2)NC(=O)NC1C (stereo not given)	0	0	0	0	19
CC(=O)Nc1ccc(C(=O)OCC(=O)Nc2ccc(N3CCOCC3)cc2)cc1	0	0	0	0	0
COc1cccc(C2c3[nH]c4ccccc4c3C[C@H]3C(=O)N(c4ccccc4C(=O)N4CCC(C(=O)O)CC4)C(=O)N23)c1 (stereo not given in full)	51.4	0	0	0	0
O=C(CN1CCOCC1)Nc1nc(-c2ccc3c(c2)CCN3S(=O)(=O)c2ccccc2)cs1	0	0	0	15.4	0
COC(=O)[C@]12C[C@H](CC(=O)N3CCSCC3)C(=O)N(Cc3ccc(Cl)cc3Cl)C1=C[C@H](C1CCCC1)O[C@@H]2C	0	-	0	-	-
CC1(C)Cc2c(c(N3CCOCC3)nc3sc4c(NCc5ccco5)nnnc4c23)CS1	48.0	0	54.5	0	0
C[C@@H]1COc2cc(Br)ccc2S(=O)(=O)N1Cc1cn(Cc2ccccc2)nn1	0	-	0	-	-
COC(=O)c1ccc2nc(-c3ccc(C)cc3)c(CC(C)(C)C)n2c1	0	0	0	-	-
CCN(Cc1cn(Cc2ccccc2)nn1)S(=O)(=O)c1ccc(N2CCCC2)cc1Br	0	-	0	-	-
c1nc(NCc2ccc3c(c2)OCO3)c2cc(-c3ccoc3)ccc2n1	46.4	0	42.0	0	0
COc1ccc(C=NNC(=O)c2ccncc2)cc1	0	-	0	-	-
O=C(Cn1cc(COc2ccc(Br)cc2[N+](=O)[O-])nn1)c1ccc(O)cc1	0	4.6	0	0	0
O=C1NC(Cc2ccc(O)cc2)c2nc3ccc(F)cc3c(=O)n2-c2cc3ccccc3cc21 (stereo not given)	65	0	0	0	0
CN1CCN(C(=O)/C=C/c2ccc3c(c2)OCO3)CC1	0	0	0	0	0
CC1CCN(C2(O)C(=O)Nc3ccc(Cl)cc32)CC1 (stereo not given)	0	0	0	0	0

Source: PubChem (several laboratories)
